Source: PubChem (several laboratories)
KLF5 inh – inhibitors of KLF5 expression. inhibition, % at 5 µM. DLD-1 KLF5 promoter-luciferase reporter, luminescence. AID 1700. 290,000 tested, 0.23% active;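 active means inhibition above a per-plate limit of that plate's mean compound inhibition plus 3 SD, cut at about 60% in these data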;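 further: higher means less KLF5 promoter-driven luciferase light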
APP transl inh – APP translation inhibition; inhibition, % at 2 µM; SH-SY5Y APP 5'UTR-luciferase reporter, luminescence; 190,000 tested, 0.82% active;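 active means inhibition above a set limit, derived from the sample mean plus 3 SD, cut at about 45% in these data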
aSyn UTR inh – MLPCN primary screen, SNCA 5' untranslated region; alpha-synuclein 5'UTR reporter, inhibitor activity; inhibition, % (tested at 7.5 µM); 300,000 tested, 0.82% active; in the data active means inhibition above about 60%;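 further: H4 neuroglioblastoma cells stably carrying SNCA 5'UTR luciferase fusion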
IEC-6 tox – counter-screen for KLF5 inhibitors: cytotoxicity in IEC-6 cells; IEC-6 cytotoxicity, luminescence viability; inhibition, % at 5 µM; 290,000 tested, 0.78% active; AID 1825
BaF3 parental – parental Ba/F3 viability inhibition as JAK2V617F counter-screen. CellTiter-Glo ATP luminescence. inhibition, % at 5.6 µM. 220,000 tested, 1.1% active;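 active means inhibition above a per-campaign cutoff, the mean inhibition of all tested compounds plus 3 SD, cut at about 27% in these data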
Ba/F3 V617F tox – lowers viability of Ba/F3 cells expressing EpoR and JAK2V617F; ATP luminescence; inhibition, % at 5.6 µM; 220,000 tested, 1.1% active;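 active means inhibition above the campaign mean plus 3 SD over all tested compounds, cut at about 24% in these data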;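 further: cytokine-independent growth of Ba/F3 cells driven by EpoR plus mutant JAK2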
IEC-6 tox confirm – confirmation of cytotoxic compounds in rat IEC-6 intestinal epithelial cells. shares compounds with IEC-6 tox. IEC-6 rat intestinal epithelial viability, luminescence. inhibition, % at 5 µM. 1,900 tested, 63% active
Of the large screens only hits and unclear results are named; the others gave an inactive call (follow-up assays come after a bar, where shown). In the library only some 2.2% were active in any assay of this set; here they are far more common. Unless noted, no stated cut-off is given here; in the data, active means inhibition above about 22%; inactive means the rest.

COc1ccc(CNC(=O)Cc2ccc(NC(=O)C3=C(C)OCCS3)cc2)cc1	IEC-6 tox 65 (no result: APP transl inh, BaF3 parental, Ba/F3 V617F tox) | IEC-6 tox confirm 43
N#Cc1c(NC(=O)/C=C/c2ccco2)sc2c1CCCC2	APP transl inh 92.6, IEC-6 tox 92.7, BaF3 parental 89.7, Ba/F3 V617F tox 90.9 | IEC-6 tox confirm 78.4
CC(OC(=O)c1cccc(-n2cnnn2)c1)C(=O)Nc1ccc(F)cc1 (configuration not stated)	none (no result: APP transl inh, BaF3 parental, Ba/F3 V617F tox)
COc1ccc(OCC(=O)Nc2cc(NC(=O)c3ccco3)ccc2OC)cc1	none (no result: APP transl inh, BaF3 parental, Ba/F3 V617F tox)
N#CC1=C(N)Oc2cc3ccccc3cc2C1c1cccs1 (configuration not stated)	none
CCCCN(C(=O)CN1C(=O)C2CCCCC2C1=O)c1c(N)n(CCC)c(=O)[nH]c1=O (configuration not stated)	none (no result: KLF5 inh, APP transl inh, IEC-6 tox, BaF3 parental, Ba/F3 V617F tox)
COc1ccc2nc(NC(=O)Nc3ccccc3OC)sc2c1	IEC-6 tox 43 (no result: APP transl inh, BaF3 parental, Ba/F3 V617F tox) | IEC-6 tox confirm 38
COc1ccc(N2C(N)=NC(N)=NC2(C)C)cc1	aSyn UTR inh 81, IEC-6 tox 53, BaF3 parental 99, Ba/F3 V617F tox 98 | IEC-6 tox confirm inactive
S=c1nc(NCCc2ccccc2Cl)c2ccccc2[nH]1	IEC-6 tox 23.8 (no result: APP transl inh, BaF3 parental, Ba/F3 V617F tox) | IEC-6 tox confirm inactive
CN(C)CCCNC(=O)C(=O)NCC(c1cccs1)S(=O)(=O)c1ccc(F)cc1 (configuration not stated)	none (no result: KLF5 inh, APP transl inh, IEC-6 tox, BaF3 parental, Ba/F3 V617F tox)
CCN(CC)S(=O)(=O)c1ccc(N2CCOCC2)c(NC(=O)c2cccc3ccccc23)c1	none
COc1ccc(C(=O)N/C(=C/c2ccccc2F)C(=O)NCCN2CCOCC2)cc1OC	none (no result: APP transl inh, BaF3 parental, Ba/F3 V617F tox)
C(=N\NCc1ccccc1)/c1ccc2ncccc2c1	none (no result: APP transl inh)
Cn1c(=O)n(CCCO)c(=O)c2c1nc1n2CCCN1Cc1ccccc1	none (no result: APP transl inh, BaF3 parental, Ba/F3 V617F tox)
CCc1cc2ccc(C)c(C)c2nc1SCC(=O)Nc1cc(C)on1	IEC-6 tox 34.9 (no result: APP transl inh, BaF3 parental, Ba/F3 V617F tox) | IEC-6 tox confirm 31.6
Cn1cnnc1SCC(=O)Nc1ncc(C(F)(F)F)cc1Cl	none
COc1ccc(NC(=O)/C(Cl)=C(/Cl)S(=O)Cc2ccc(Cl)cc2)cn1 (configuration not stated)	APP transl inh 95.9, IEC-6 tox 42.1, BaF3 parental 85.8, Ba/F3 V617F tox 100.1 (no result: aSyn UTR inh) | IEC-6 tox confirm 55.8
Cc1cccc2cc(C#N)c(SCC(=O)N3CC(=O)Nc4ccccc43)nc12	APP transl inh 96.2, aSyn UTR inh 110.3, IEC-6 tox 92.9, BaF3 parental 88.7, Ba/F3 V617F tox 85.2 | IEC-6 tox confirm 73.6
Cc1cc(NCc2ccccn2)n2ncc(-c3ccccc3)c2n1	IEC-6 tox 84 (no result: APP transl inh) | IEC-6 tox confirm 31
COC(=O)Cn1c(N)[n+](Cc2ccccc2)c2ccccc21	none (no result: KLF5 inh, APP transl inh, IEC-6 tox, BaF3 parental, Ba/F3 V617F tox)
Cc1nnc(N/N=C/c2ccc(-c3ccccc3F)o2)n1N	IEC-6 tox 102 | IEC-6 tox confirm inactive
COc1ccc2nc(NC(=O)c3ccc([N+](=O)[O-])o3)sc2c1	IEC-6 tox 93 (no result: APP transl inh, BaF3 parental, Ba/F3 V617F tox) | IEC-6 tox confirm 42
COc1cccc(C(C(=O)NC(C)(C)C)N(Cc2ccc(F)cc2)C(=O)CCC(=O)Nc2cc(C)on2)c1OC (configuration not stated)	none (no result: APP transl inh, BaF3 parental, Ba/F3 V617F tox)
COc1cccc(/C=N/NC(=O)CSc2nnc(C)n2-c2ccccc2)c1O	none
CN1CCN(Cc2c(C(=O)N/N=C/c3cccc(Br)c3)nnn2-c2nonc2N)CC1	none (no result: APP transl inh, BaF3 parental, Ba/F3 V617F tox)
O=C(Nc1ccc(OCC(F)(F)C(F)F)c(C(F)(F)F)c1)c1ccccc1	none
N#Cc1cnc(NCc2ccc(Cl)cc2Cl)nc1	none (no result: APP transl inh, BaF3 parental, Ba/F3 V617F tox)
COc1cc(-c2noc(C)c2-c2ccc3[nH]ccc3c2)cc(OC)c1OC	IEC-6 tox 89 (no result: APP transl inh, BaF3 parental, Ba/F3 V617F tox) | IEC-6 tox confirm 60
O=C(N/N=C/c1ccccc1)C1CCCN1C(=O)c1cc([N+](=O)[O-])cc([N+](=O)[O-])c1 (configuration not stated)	none (no result: APP transl inh, aSyn UTR inh, BaF3 parental, Ba/F3 V617F tox)
Cc1nn(Cc2ccccc2Cl)c2sc(C(=O)NC(C)(C)C)cc12	none
O=C(Nc1ccccc1SCC1CSc2nc3ccccc3c(=O)n21)c1ccccc1Cl (configuration not stated)	IEC-6 tox 60 | IEC-6 tox confirm 26
O=Nc1c(-c2c(O)[nH]c3cc(Br)ccc23)[nH]c2ccccc12	aSyn UTR inh 76.6, IEC-6 tox 22.7 (no result: APP transl inh, BaF3 parental, Ba/F3 V617F tox) | IEC-6 tox confirm inactive
NS(=O)(=O)c1ccc(NC(=O)c2ccc(F)cc2F)c(NC(=O)c2ccc(F)cc2F)c1	none (no result: APP transl inh, BaF3 parental, Ba/F3 V617F tox)
COc1ccc(COc2cc(-c3cccc(OC)c3)nc3ccc(NC(=O)c4ccc(N(C)C)cc4)cc23)cc1	IEC-6 tox 49, BaF3 parental 75, Ba/F3 V617F tox 76 | IEC-6 tox confirm inactive
O=C(Nc1ccc(-n2ccc(C(F)(F)F)n2)cc1)Nc1cccc(Cl)c1	IEC-6 tox 23, BaF3 parental 63, Ba/F3 V617F tox 54 (no result: APP transl inh) | IEC-6 tox confirm 48
O=C(NC(=S)NNC(=O)c1ccccc1O)c1cccs1	none (no result: APP transl inh, BaF3 parental, Ba/F3 V617F tox)
CC1O[C@@H](O[C@H](C)CC[C@@H](C)O)C(O)C[C@H]1O (some centres not stated)	none (no result: KLF5 inh, APP transl inh, IEC-6 tox, BaF3 parental, Ba/F3 V617F tox)
CCOc1ccc(N(CC(=O)Nc2ccccc2OC)S(=O)(=O)c2ccccc2)cc1	aSyn UTR inh 123.4, IEC-6 tox 78.0 (no result: APP transl inh, BaF3 parental, Ba/F3 V617F tox) | IEC-6 tox confirm 53.1
Cc1cccc(C(=O)Nc2ccccc2SCC2CSc3nc4ccccc4c(=O)n32)c1 (configuration not stated)	IEC-6 tox 66 | IEC-6 tox confirm 44
CCN1CCN(Cc2ccc(NC(=O)Nc3ccccc3Cl)cc2)CC1	none
CCOC(=O)c1cccc(N2C(=O)C3C4C=CC(CC4)C3C2=O)c1 (configuration not stated)	none (no result: APP transl inh, BaF3 parental, Ba/F3 V617F tox)
O=C(NNC(=S)Nc1ccc(F)c(Cl)c1)c1ccccc1Br	none
CC1(C)CC(N2CCCCC2)=CC(=[N+]2CCCCC2)C1	IEC-6 tox 23.4, BaF3 parental 67.9, Ba/F3 V617F tox 84.4 | IEC-6 tox confirm 25.3
O=C(c1ccco1)N1CCN(Cc2cccc3ccccc23)CC1	IEC-6 tox 26.3 (no result: APP transl inh, BaF3 parental, Ba/F3 V617F tox) | IEC-6 tox confirm inactive
Nc1sc(-c2ccccc2)cc1-c1n[nH]c(=S)n1C1CCCCC1	IEC-6 tox 54, BaF3 parental 57, Ba/F3 V617F tox 89 (no result: APP transl inh) | IEC-6 tox confirm 48
O=C(Nc1ccccc1SCC1CSc2nc3ccccc3c(=O)n21)c1ccccc1 (configuration not stated)	IEC-6 tox 50 | IEC-6 tox confirm 32
O=C(c1ccc(Cl)c(S(=O)(=O)N2CCCC2)c1)N1CCCC(C(F)(F)F)C1 (configuration not stated)	none (no result: KLF5 inh, APP transl inh, IEC-6 tox, BaF3 parental, Ba/F3 V617F tox)
C=CCc1cccc([C@@H]2[C@@H](C)CC[C@H]3C(=O)N4[C@@H](c5cc(OC)c(OC)c(OC)c5)c5[nH]c6ccccc6c5C[C@H]4C(=O)N23)c1	IEC-6 tox 34 | IEC-6 tox confirm inactive
CCC(=O)N1CCN(c2ccc(NC(=O)c3ccc([N+](=O)[O-])o3)cc2Cl)CC1	APP transl inh 92, aSyn UTR inh 77, IEC-6 tox 67, BaF3 parental 60, Ba/F3 V617F tox 88 | IEC-6 tox confirm 63
CC1N(C(=O)N2CCOCC2)CCN1S(=O)(=O)c1cccc(C(F)(F)F)c1 (configuration not stated)	none (no result: APP transl inh, BaF3 parental, Ba/F3 V617F tox)
O=C(CC1C(=O)NCCN1Cc1c(F)cccc1Cl)NCCc1ccccn1 (configuration not stated)	none
O=C(Nc1ccccc1SCC1CSc2nc3ccccc3c(=O)n21)c1cccc(Cl)c1 (configuration not stated)	IEC-6 tox 69 | IEC-6 tox confirm 42
Cc1ccc2c(c1)C(=O)C(=O)N2CC1COc2ccccc2O1 (configuration not stated)	IEC-6 tox 83 (no result: APP transl inh, BaF3 parental, Ba/F3 V617F tox) | IEC-6 tox confirm inactive
